Test results as given in PubChem BioAssay (NCI).
The panel holds about 79,000 compounds, 15% with a hit somewhere; the sample as a whole holds those more often. Unmarked numbers belong to inactive results. The source made the active and inactive calls. Cut-off read from the data, not from the text of the source: active = growth inhibition above about 70%; inactive = the rest.

Experiment: NCI Yeast Anticancer Drug Screen. Data for the cln2 rad14 strain (AID 165);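 note: 0% = growth equal to vehicle treated cultures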
Conditions: S. cerevisiae cln2 rad14 strain, at 50.0 µM, hits give high values
Procedure, shortened: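 The screen exposed genetically defined yeast (cln2 rad14) to test compounds and scored growth inhibition relative to vehicle-treated controls.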

Row | SMILES | growth inhibition
1 | CC(C(=O)O)N(CCC#N)CCC#N (stereo not given) | 0.1%
2 | O=C(O)c1ccccc1NC(=O)C1CCCCC1 | 0.85%
3 | CCC(C)(O)C(=O)O (stereo not given) | -4.75%
4 | CC1CCCCNC1=S (stereo not given) | 6.6%
5 | CN(C)CCCNc1ccc2nnn3c4ccc([N+](=O)[O-])cc4c(=O)c1c23 | 55.1%
6 | Cc1ccsc1/C=N/Nc1ncccn1 | 3.7%
7 | NC(=O)N/N=C/c1cccc2ccccc12 | 6.35%
8 | O=C(/C(=N\Nc1ccc([N+](=O)[O-])cc1[N+](=O)[O-])c1ccccc1)c1ccccc1 | -20.8%
9 | O=C(O)/C(=C/c1ccccc1)c1ccccc1 | -23.1%
10 | COC(=O)C1C(O)C(C(=O)OC)C(C)N(C)C1C (stereo not given) | -26.1%
11 | Cc1cccc(Cl)c1NC(=O)Nc1ccc(Cl)cc1C(=O)c1ccccc1 | 4.2%
12 | CCOC(=O)C(=CNc1cccc(Cl)c1)C(=O)OCC | -26.9%
13 | CCCNC(=S)/N=C\c1c(O)c2ccccc2oc1=O | -0.45%
14 | O=C(OC(C[n+]1ccccc1)c1ccccc1)c1ccccc1 (stereo not given) | 14.5%
15 | Nc1cc(=O)[nH]c(N)n1 | -83.9%
16 | O/N=C1\CC2(N3CCOCC3)CCC1(c1ccccc1)CC2 | 20.9%
17 | COC(=O)CC1C(OC)OC23CCC1C2(C)CCC1C3CCC2CC(OC(C)=O)CCC21C (stereo not given) | -30.2%
18 | CC(C)(CO)NC(=O)c1cccs1 | 12.7%
19 | Cc1ccccc1NC(=S)NN | 16.6%
20 | O=C(c1ccc(Cl)cc1)c1ccc(OCCSCCCCCCCCCCSCCOc2ccc(C(=O)c3ccc(Cl)cc3)cc2)cc1 | -9.4%

Row | SMILES | growth inhibition
21 | C=CCNc1ccc(C)cc1 | 13.4%
22 | COC(=O)c1ccc(C(=O)OC)cc1 | 12.2%
23 | O=C(CC1C(=O)Nc2ccccc2S1(=O)=O)Nc1cc(Cl)ccc1Cl (stereo not given) | 15.1%
24 | Cc1cc(Cl)cc(CN(C)Cn2c(=O)cc[nH]c2=O)c1O | -31.9%
25 | C=C1C(=O)N2CCc3c([nH]c4ccccc34)[C@H]2C[C@@H]1CO | 5%
26 | C=CCC(OCCC)c1ccc2c(c1)OCO2 (stereo not given) | 5.05%
27 | N=C1N(S(=O)(=O)c2ccccc2)[C@@H](Cc2ccccc2)[C@H](c2ccccc2)C1(c1ccccc1)c1ccccc1 | -29.6%
28 | CCN(CC)C(=O)c1ccccc1 | -2.65%
29 | CCC1(C)CC(C)(C)c2ccc(C)cc21 (stereo not given) | -9.2%
30 | Cn1c(=O)c2nc(SC3CCCCC3)n(C)c2n(C)c1=O | -28.3%
31 | CC(C(=O)O)C1Nc2ccccc2NC1=O (stereo not given) | -12.4%
32 | O=C(NC[N+]12CCO[B-]1(c1ccc(Cl)cc1)OCC2)c1ccccc1O (stereo not given) | 25%
33 | O=[N+]([O-])c1ncc(N(CCO)CCO)s1 | 3.65%
34 | CC(=O)C(N)=NCc1ccccc1 | 4.6%
35 | O=C(O)CC(NC(=O)OCc1ccccc1)C(=O)OCc1ccccc1 (stereo not given) | -16.6%
36 | O=C(/C=C/c1ccc(Cl)cc1)c1ccccc1O | -10.8%
37 | CC12CC(=O)C3C(CCC4=CC(=O)CCC43C)C1CC=C2CC(=O)O (stereo not given) | -3.85%
38 | CCOC(=O)C(N=Nc1ccccc1)C(=O)c1ccccc1 (stereo not given) | -22.1%
39 | O=C1c2ccsc2C(=O)c2sc(CO)cc21 | 91.8% (active)
40 | Cc1cn(C2CC(O)C(COC(=O)C(C)(C)C)O2)c(=O)[nH]c1=O (stereo not given) | -0.1%

Experiment: NCI Yeast Anticancer Drug Screen. Data for the bub3 strain (AID 167)
Conditions: S. cerevisiae bub3 mutant strain, at 50.0 µM, hits give high values
Procedure, shortened: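 Inhibition values come from growth of compound-treated mutant yeast normalised to vehicle-treated controls.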

Row | SMILES | growth inhibition
41 | CC(C(=O)O)N(CCC#N)CCC#N (stereo not given) | 2.35%
42 | O=C(O)c1ccccc1NC(=O)C1CCCCC1 | -6.55%
43 | CCC(C)(O)C(=O)O (stereo not given) | -13.3%
44 | CC1CCCCNC1=S (stereo not given) | 17.8%
45 | CN(C)CCCNc1ccc2nnn3c4ccc([N+](=O)[O-])cc4c(=O)c1c23 | 65.7%
46 | Cc1ccsc1/C=N/Nc1ncccn1 | 13.9%
47 | NC(=O)N/N=C/c1cccc2ccccc12 | 4.05%
48 | O=C(/C(=N\Nc1ccc([N+](=O)[O-])cc1[N+](=O)[O-])c1ccccc1)c1ccccc1 | 2.95%
49 | O=C(O)/C(=C/c1ccccc1)c1ccccc1 | -33.5%
50 | COC(=O)C1C(O)C(C(=O)OC)C(C)N(C)C1C (stereo not given) | -18.2%
51 | Cc1cccc(Cl)c1NC(=O)Nc1ccc(Cl)cc1C(=O)c1ccccc1 | 7.45%
52 | CCOC(=O)C(=CNc1cccc(Cl)c1)C(=O)OCC | 32.2%
53 | CCCNC(=S)/N=C\c1c(O)c2ccccc2oc1=O | -0.2%
54 | O=C(OC(C[n+]1ccccc1)c1ccccc1)c1ccccc1 (stereo not given) | -6.4%
55 | Nc1cc(=O)[nH]c(N)n1 | -5%
56 | O/N=C1\CC2(N3CCOCC3)CCC1(c1ccccc1)CC2 | 38%
57 | COC(=O)CC1C(OC)OC23CCC1C2(C)CCC1C3CCC2CC(OC(C)=O)CCC21C (stereo not given) | -1.7%
58 | CC(C)(CO)NC(=O)c1cccs1 | -4.35%
59 | Cc1ccccc1NC(=S)NN | 11.9%
60 | O=C(c1ccc(Cl)cc1)c1ccc(OCCSCCCCCCCCCCSCCOc2ccc(C(=O)c3ccc(Cl)cc3)cc2)cc1 | -38.6%

Row | SMILES | growth inhibition
61 | C=CCNc1ccc(C)cc1 | -5%
62 | COC(=O)c1ccc(C(=O)OC)cc1 | 8.95%
63 | O=C(CC1C(=O)Nc2ccccc2S1(=O)=O)Nc1cc(Cl)ccc1Cl (stereo not given) | 4.5%
64 | Cc1cc(Cl)cc(CN(C)Cn2c(=O)cc[nH]c2=O)c1O | 8.45%
65 | C=C1C(=O)N2CCc3c([nH]c4ccccc34)[C@H]2C[C@@H]1CO | 7.05%
66 | C=CCC(OCCC)c1ccc2c(c1)OCO2 (stereo not given) | 3.4%
67 | N=C1N(S(=O)(=O)c2ccccc2)[C@@H](Cc2ccccc2)[C@H](c2ccccc2)C1(c1ccccc1)c1ccccc1 | -3.5%
68 | CCN(CC)C(=O)c1ccccc1 | -24.6%
69 | CCC1(C)CC(C)(C)c2ccc(C)cc21 (stereo not given) | -2.9%
70 | Cn1c(=O)c2nc(SC3CCCCC3)n(C)c2n(C)c1=O | 4.5%
71 | CC(C(=O)O)C1Nc2ccccc2NC1=O (stereo not given) | -18.7%
72 | O=C(NC[N+]12CCO[B-]1(c1ccc(Cl)cc1)OCC2)c1ccccc1O (stereo not given) | 24%
73 | O=[N+]([O-])c1ncc(N(CCO)CCO)s1 | -18.2%
74 | CC(=O)C(N)=NCc1ccccc1 | 25.8%
75 | O=C(O)CC(NC(=O)OCc1ccccc1)C(=O)OCc1ccccc1 (stereo not given) | -21.1%
76 | O=C(/C=C/c1ccc(Cl)cc1)c1ccccc1O | -1.25%
77 | CC12CC(=O)C3C(CCC4=CC(=O)CCC43C)C1CC=C2CC(=O)O (stereo not given) | -5.15%
78 | CCOC(=O)C(N=Nc1ccccc1)C(=O)c1ccccc1 (stereo not given) | 38.8%
79 | O=C1c2ccsc2C(=O)c2sc(CO)cc21 | 90% (active)
80 | Cc1cn(C2CC(O)C(COC(=O)C(C)(C)C)O2)c(=O)[nH]c1=O (stereo not given) | -18.5%
